# Assay results reported in PubChem BioAssay (NCI).
# Several values for one entry are separate records, joined by “and”; a condition that tells them apart may be missing. Identical values can stand only once. The panel holds about 83,000 compounds, 20% with a hit somewhere; the sample as a whole holds those more often.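 Method: cells in 96-well plates; compound added at one concentration; 48 h incubation; percent growth measured; values under 10 scored active.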 Activity calls are given as the source filed them.
# Tested on: NCI/ADR-RES ovarian
# Assay: NCI-60 one-dose screen, 48 h (100 = growth as untreated, 0 = no growth, -100 = all killed)
# Conditions: 0.005 µM
# Experimental: Growth inhibition of the NCI/ADR-RES human […] tumor cell line is measured as a screen for anti-cancer activity. Cells are grown in 96 well plates and exposed to the test compound for 48 hours. Compounds are tested at a single concentration, which is 10^-5 M for most compounds. The reported endpoint is percent growth (GI% or GIPRCNT), where numbers from 0 - 100% represent growth inhibition, and numbers from -100% - 0 represent cell death. For example, a value of 40 represents 60% growth inhibition. A value of 0 means no net growth occurred over the course of the experiment. A value of -40 indicates 40% of cells at the beginning of the experiment died by the end of the experiment. A value of -100 means all cells are dead at the end of the experiment.
# NCI-60 Human Tumor Cell Lines Screen was performed using the standard one-dose NCI protocol, which is described in more detail at https://dtp.cancer.gov/discovery_development/nci-60/default.htm.
# Compounds with GIPRCNT values below 10 were considered active. Activity score was based on GIPRCNT using the following formula: […]
# Score is 0 for GIPRCNT values of 100 or above, 50 for GIPRCNT values of 0, and 100 for GIPRCNT values of -100.
row,SMILES,growth
1,CN(C)CCNc1ncc(F)c(-c2cnc3cc(-c4cnn(C)c4)ccn23)n1,101% (inactive)

# Same assay, conditions: 10 µM unless noted
row,SMILES,growth
1,C=C(C)[C@@H]1CC[C@]2(C)[C@H](CC(=O)N[C@H]3[C@@H]4C[C@](C)(C(=O)OC)CC[C@]4(C)CC[C@]32C)[C@@]1(C)CCC#N,86.6% (inactive)
2,O=C(Nc1ncc(Cc2cccc(C(F)(F)F)c2)s1)c1ccc2c(c1)OCCO2,7.71% (active)
3,C=C(c1ccc(C(=O)O)cc1)c1cc2c(cc1C)C(C)(C)CCC2(C)C,71.9% (inactive) and 72.9% (inactive)
4,Clc1ccc(/C=N\N2CCCCCC2)cc1,104% (inactive)
5,O=C(CCCOc1ccc(Br)cc1)Nc1ncc(Cc2ccc(F)cc2)s1,73.6% (inactive)
6,COc1cc(/C=C2\C(=O)N(CCCCn3c4ccccc4c(=O)c4ccccc43)c3ccccc32)cc(OC)c1O,48.6% (inactive)
7,CC/C(=C(/c1ccc(Cl)cc1)c1ccc(OCCN2CCOCC2)cc1)c1ccccc1,103% (inactive)
8,COc1ccc(N2CCN(S(=O)(=O)c3oc(-c4ccccc4)nc3C#N)CC2)cc1,91% (inactive)
9,O=S(=O)(Nc1ccc(F)cc1)c1ccc(-c2cnc(C3CC3)o2)cc1,-0.888% (active)
10,COc1ccc(C2Nc3nc(SC)nc(N)c3N=C3c4ccccc4CCC32)cc1 (stereo not given),56.2% (inactive)
11,COc1ccc(C/C(C)=C(\c2ccc(O)cc2)c2ccc(OCCCN(C)C)cc2)cc1,98.5% (inactive)
12,CCOC(=O)C1=C(C)NC(=O)NC1c1c(Cl)n(-c2ccccc2)c2ccccc12 (stereo not given),85% (inactive)
13,COc1cc(C=O)ccc1Oc1ccc([N+](=O)[O-])cc1[N+](=O)[O-],99.6% (inactive)
14,Cc1ccc(Cl)cc1N1CCN(C(=O)[C@@H]2C[C@@H]2c2ccc(F)cc2)CC1,89.7% (inactive)
15,Nc1nc2ccccc2c2c(=O)c3ccc(Cl)cc3sc12,110% (inactive)
16,Nc1ccc(S(=O)(=O)c2ccc(N)cc2)cc1,101% (inactive) and 97.2% (inactive)
17,Clc1ccc(CNc2ccc3nc(CCC4CCCCC4)[nH]c3c2)cc1,54.7% (inactive)
18,N#Cc1ccccc1OCC(=O)Nc1nc2c(s1)COc1ccccc1-2,104% (inactive)
19,Nc1ncc(-c2ccc3ncnc(N4CCc5ccc(Cl)cc54)c3c2)cc1C(F)(F)F,20.3% (inactive)

row,SMILES,growth
1,Fc1ccccc1-c1cnn2cc(-c3ccccc3)cnc12,95% (inactive)
2,CCOC(=O)c1cnn(CC(O)CC)c1NC(=O)NCc1ccccc1C(F)(F)F (stereo not given),95.4% (inactive)
3,Oc1ccccc1C=Nc1ccc(N2CCN(c3ccccc3)CC2)cc1,92.6% (inactive)
4,CN1CCN(C(=O)OCc2nc3c(N4CCOCC4)nc(Cl)nc3n2C)CC1,-1.09% (active)
5,COc1ccc2nc3cc(Cl)ccc3c(NCCCNCCC(C)O)c2c1 (stereo not given),43.7% (inactive)
6,COc1cc(/C=C2\CCC/C(=C\c3cc(CN4CCCC4)c(O)c(OC)c3)C2=O)cc(CN2CCCC2)c1O,59.8% (inactive)
7,COc1cc(C(=O)c2ccccc2C(=O)O)c(OC)c2c1CCCC2,103% (inactive) and 104% (inactive)
8,O=c1c(/C=C/c2ccco2)nnc2sc(Nc3ccc(Cl)cc3)nn12,102% (inactive)
9,O=C(c1cccc(Br)c1)N1CCN(c2ccnc3cc(Cl)ccc23)CC1,88.1% (inactive)
10,CN(C)C(=O)c1cc2cnc(Nc3ccc(-c4csc5c(=S)cc(N6CCOCC6)oc45)cc3)nc2n1C1CCCC1,14.1% (inactive)
11,O=C(Nc1ncc(Cc2cccc(C(F)(F)F)c2)s1)c1ccc(-n2cnnn2)cc1,35.9% (inactive)
12,CCCCCCCCCCCCC[C@H](O)C[C@H](O)[C@H](C)N,85.9% [1.25 µM] (inactive)
13,C=CCNC(=O)Cc1c(-c2ccc(OC)cc2)oc2c(OC)c3c(c(OC)c12)OCO3,98.2% (inactive)
14,Cc1ccc(-c2nc3nc(-c4ccccc4)nc(N4CCN(S(=O)(=O)c5ccccc5)CC4)c3o2)cc1,85.7% (inactive)
15,COc1ccc(Oc2nc(Nc3ccc(N4CCOCC4)cc3)ncc2NC(=O)c2cccc(C(F)(F)F)c2)cc1,79.7% (inactive)
16,CCc1c2c(nc3ccc(OCc4ccc(B5OC(C)(C)C(C)(C)O5)cc4)cc13)-c1cc3c(c(=O)n1C2)COC(=O)[C@]3(O)CC,0.929% (active)
17,CON1CCC[C@]2(C)[C@H]3CC[C@@H]4[C@H]5[C@@H](O)C(C)(C)CC[C@]5(CO)CC[C@@]4(C)[C@]3(C)CC[C@H]2C1(C)C,111% (inactive)
18,COc1ccc(C(CC(=O)c2ccc3c(c2)OCO3)C(=O)O)cc1OC (stereo not given),106% (inactive) and 98.5% (inactive)
19,CCCNNC(=O)/C=C/c1ccc(CNCCc2c(C)[nH]c3ccccc23)cc1,50% [2.5 µM] (inactive)

# Same assay, conditions: 30 µM
row,SMILES,growth
1,CN(C)CCNc1ncc(F)c(-c2cnc3cc(-c4cnn(C)c4)ccn23)n1,62.3% (inactive)
